The list is not random: actives were taken first. Their share in the collection is about 4%.
Mtb FBA inh – inhibitors of M. tuberculosis fructose-bisphosphate aldolase. P9WQA3. purified M. tuberculosis FBA, fluorescence read-out. inhibition, % at 1 µM. 2.3% of 360,000 active. AID 588726; in the data active = inhibition above about 27%
Target sequence (P9WQA3 whole entry, looked up): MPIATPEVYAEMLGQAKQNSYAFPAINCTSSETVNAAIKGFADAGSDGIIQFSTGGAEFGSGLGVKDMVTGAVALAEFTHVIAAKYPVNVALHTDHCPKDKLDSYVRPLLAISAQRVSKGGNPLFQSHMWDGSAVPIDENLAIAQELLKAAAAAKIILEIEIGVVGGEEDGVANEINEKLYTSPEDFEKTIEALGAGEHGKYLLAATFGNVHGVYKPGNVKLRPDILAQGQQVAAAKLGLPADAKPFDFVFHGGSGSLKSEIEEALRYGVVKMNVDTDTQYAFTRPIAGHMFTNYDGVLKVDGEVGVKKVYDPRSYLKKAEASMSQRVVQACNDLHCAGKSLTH
MazF activator – activators of E. coli MazEF toxin-antitoxin RNase; P0AE70; FAM/BHQ RNA-DNA oligo cleavage fluorescence, 5 h; activation, % at 20 µM; 0.32% of 350,000 active; AID 504720; in the data active = activation above about 50%
Target sequence (P0AE70 whole entry, looked up): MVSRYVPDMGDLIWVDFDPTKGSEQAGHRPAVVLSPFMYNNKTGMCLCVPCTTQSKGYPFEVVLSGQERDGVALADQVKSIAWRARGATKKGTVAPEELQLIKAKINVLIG
Mtb betalactam – beta-lactam sensitization of Mtb H37Rv. inhibition, % at 25 µM. 0.27% of 330,000 active. AID 434955. M. tuberculosis H37Rv growth with meropenem, percent inhibition; call rule not given here;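 also: growth measured after seven days incubation then overnight dye step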
GDH-TPI inh – counter-screen for M. tuberculosis FBA inhibitors: GDH-TPI coupled enzymes. GDH-TPI coupled enzyme counterscreen, NADH absorbance. 1.2% of 360,000 active. AID 588335. inhibition, % at 4.8 µM
CCHF vOTU inh – CCHFV vOTU protease inhibition | 0.55% of 370,000 active | inhibition, % at 11.5 µM | Pep-AMC fluorescence
Large screens that a line does not name were inactive. Rule as the data show it, unless noted: active = inhibition above about 30%; inactive = the rest.

Nc1c(C(=O)NCc2ccco2)c2nc3ccccc3nc2n1CCc1ccc(F)cc1	Mtb FBA inh 28
CCNc1nc(C)cc(COC)c1C#N	Mtb FBA inh 126.8
Cc1ccccc1OCCOC(=O)c1ccc(S(=O)(=O)N2CCCC2)cc1	none
Cc1cc(=O)oc2c(C)c(OC(C)C(=O)NCC3CCC(C(=O)O)CC3)ccc12 (centres undefined)	none
O=C(N=Nc1c(O)[nH]c2ccccc12)c1cc(-c2cccs2)[nH]n1	GDH-TPI inh 35
COC(=O)CSc1cc([N+](=O)[O-])cc2c1c(C1OCCO1)nn2-c1ccccc1	MazF activator 114
Cn1c(=O)c(C(=O)NCc2ccccc2Cl)c(O)c2ccccc21	MazF activator 54
C=CCn1c(=N)c(C(=O)NCCCOC)cc2c(=O)n3cccc(C)c3nc21	Mtb FBA inh active
COc1cc(C(=O)OC2C[C@H]3CC[C@@H](C2)N3C)ccc1O (some centres undefined)	none
C=CCn1c(O)c(C=Nc2c(C)n(C)n(-c3ccccc3)c2=O)c(=O)[nH]c1=O	none
CCOC(=O)c1cc(C(=O)OCC)c2ccccn2c1=O	Mtb FBA inh active
COc1ccc(Oc2coc3c(CN(C)C)c(O)ccc3c2=O)cc1	none
Nc1ccc(C(=O)Nc2ccc3nc(-c4cccnc4)[nH]c3c2)cc1	GDH-TPI inh 37
O=C(N/N=C/c1ccc[nH]1)c1cccnc1	GDH-TPI inh 45.3
COc1cc(/C=N/NC(=O)Cc2ccccc2)cc([N+](=O)[O-])c1O	GDH-TPI inh 59
C#CCCN([C@H](C(=O)OC)C(C)C)S(=O)(=O)c1ccccc1Br	none (no result: Mtb FBA inh, MazF activator, Mtb betalactam, GDH-TPI inh)
Cc1oc2c(CN(C)C)c(O)ccc2c(=O)c1-c1cscn1	Mtb FBA inh 66
COC(=O)C[C@H]1CC[C@@H]2[C@H](COc3ccc(NC(=O)C(C)C)cc3C(=O)N2C)O1	none (no result: Mtb FBA inh, MazF activator, Mtb betalactam, GDH-TPI inh)
COC(=O)c1ccccc1-c1ccc(/C=N/NC(=O)c2cc3ccccc3o2)o1	GDH-TPI inh 52
Cc1sc(NC(=O)c2ccco2)c(C(c2cccnc2)N2CCCC2)c1C (centres undefined)	GDH-TPI inh 31
Cc1ccc(NC(=S)NNC(=O)CSc2nc3sc4c(c3c(=O)n2-c2ccccc2)CCCC4)cc1	none (no result: Mtb FBA inh, MazF activator, Mtb betalactam, GDH-TPI inh)
Cc1cc2c(C)c(C)c(=O)[nH]c2cc1N	Mtb FBA inh active, GDH-TPI inh 35
CC(/C=N/NC(=O)c1nnn(-c2nonc2N)c1C(C)C)=C\c1ccccc1	GDH-TPI inh 33
Cc1cccc2cc(-c3nc4ccc(C(=O)O)cc4[nH]3)c(=O)oc12	Mtb FBA inh 34.2, GDH-TPI inh 31.0 (no result: CCHF vOTU inh)
O=S(=O)(Nc1ccc(N2CCOCC2)cc1)c1cccs1	none
Fc1ccc(Cn2ccc(-c3cnc(-c4ccccc4)s3)n2)cc1	Mtb FBA inh 141.9
CCCCCCCCN1CN2Cc3ccccc3C2CS1(=O)=O (centres undefined)	none (no result: Mtb FBA inh, MazF activator, Mtb betalactam, GDH-TPI inh)
COc1ccc(/C=C(/C#N)C(=O)Nc2cccnc2)cc1OC	none
CCc1ccc[n+](-c2[nH]c(=O)sc2/C=N/N=C(\[O-])c2ccncc2)c1	none
O=C1CCCC2=C1C1(CCCC1)N=C(Nc1nc3ccccc3o1)N2	none (no result: MazF activator, Mtb betalactam)
CC(C)CN1C(=O)[C@@]2(CC(=O)N(C)C2c2ccccc2)c2cc(-n3cc(CCCC#N)nn3)ccc21 (some centres undefined)	none (no result: Mtb FBA inh, MazF activator, Mtb betalactam, GDH-TPI inh)
COC(=O)C(C)Oc1cc(OC(C)C(=O)OC)c2c(C)c(Cl)c(=O)oc2c1 (centres undefined)	Mtb FBA inh active
Cc1ccc(NNC(=O)Nc2ccc(Cl)cc2)nn1	none
O=C(CSc1nc(-c2ccccc2)cc(C(F)(F)F)n1)NCc1ccco1	none
CCCCOCCCNC(=O)C[C@@H]1C[C@]2(C(=O)OCC)CCC3=C2N(CCC3)C1=O	none (no result: Mtb FBA inh, MazF activator, Mtb betalactam, GDH-TPI inh)
COC(=O)C[C@H]1CC[C@H]2[C@H](COc3ccc(NS(=O)(=O)c4cccc(F)c4)cc3C(=O)N2C)O1	none (no result: Mtb FBA inh, MazF activator, Mtb betalactam, GDH-TPI inh)
c1coc(C2=NC(c3ccco3)C(c3ccco3)N2)c1 (centres undefined)	Mtb FBA inh 49 (no result: Mtb betalactam, CCHF vOTU inh)
Cc1cccc(Nc2ncc3c(n2)CC(C)CC3=O)c1 (centres undefined)	GDH-TPI inh 36
Cc1c(C(=O)N(Cc2ccccc2)C(C)C)oc2ccc(S(=O)(=O)N3CCOCC3)cc12	none
Cc1noc(NS(=O)(=O)c2ccc(N/C=C/C(=O)c3cccnc3)cc2)c1C	GDH-TPI inh 34
COCCCNC(=O)c1cc(-c2cccnc2)nc2ccccc12	none
COc1ccc(Cn2cc(CN3[C@@H](CC(C)C)COc4cccc(F)c4S3(=O)=O)nn2)cc1	none (no result: Mtb FBA inh, MazF activator, Mtb betalactam, GDH-TPI inh)
Cc1ccccc1NC(=O)CSc1nnc(NC(=O)c2ccco2)s1	none
C=CCN1[C@@H](Cc2ccccc2)COc2cccc(F)c2S1(=O)=O	none (no result: Mtb FBA inh, MazF activator, Mtb betalactam, GDH-TPI inh)
CCN(CC)C(=O)CC[C@H]1CC[C@]2(CCCN(C(=O)c3ccc4ccccc4n3)C2)O1	none (no result: Mtb FBA inh, MazF activator, Mtb betalactam, GDH-TPI inh)
COc1cc(/C=N/n2cnnc2-n2nc(C)cc2C)cc([N+](=O)[O-])c1O	GDH-TPI inh 38.0
CCn1c(=N)c(S(=O)(=O)c2ccc(Cl)cc2)cc2c(=O)n3ccccc3nc21	none (no result: Mtb FBA inh, MazF activator, GDH-TPI inh, CCHF vOTU inh)
Fc1ccc(CNc2nc(-c3ccccc3)nc3ccccc23)cc1	none (no result: Mtb betalactam)
O=c1cc(C(F)(F)F)[nH]c2c(C(F)(F)F)cccc12	Mtb FBA inh active (no result: CCHF vOTU inh)
COC(=O)C1CN(Cc2ccc(Cl)cc2)CCS(=O)(=O)N1Cc1cn(Cc2ccccc2)nn1 (centres undefined)	none (no result: Mtb FBA inh, MazF activator, Mtb betalactam, GDH-TPI inh)
COC(=O)[C@]1(CNC(C)=O)CC(=O)N(Cc2ccc(Cl)cc2)[C@@H]1c1ccc(OC)cc1	none (no result: Mtb FBA inh, MazF activator, Mtb betalactam, GDH-TPI inh)
COc1cccc(NC(=O)c2oc3ccccc3c2NC(=O)c2ccc3c(c2)OCO3)c1	GDH-TPI inh 36
Cn1c(O)c(/C=N/c2ccccn2)c(=O)n(C)c1=O	GDH-TPI inh 33.5
C=CCN(CC=C)c1nc2ccccc2nc1C(C#N)C(=O)OC(C)C (centres undefined)	Mtb FBA inh 36.0
COc1ccc(Cn2cc(COC(=O)Nc3ccc(F)cc3)nn2)cc1	none (no result: Mtb FBA inh, MazF activator, Mtb betalactam, GDH-TPI inh)
CCOC(=O)N1CCN(c2c(N3CCc4ccccc43)c(=O)c2=O)CC1	GDH-TPI inh 51
Cc1ccc(C=Nn2c(-c3n[nH]c4c3CCC4)n[nH]c2=S)o1	none (no result: Mtb FBA inh, MazF activator, Mtb betalactam, GDH-TPI inh)
COc1ccc(CNC(=S)Nc2ccc3nc(N4CCN(C)CC4)cc(C)c3c2)cc1	none
CC(=O)C1=C(O)C(=O)N(Cc2ccccc2)C1c1ccc(Cl)cc1 (centres undefined)	none
COC(=O)c1cccc(/C=N/NC(N)=S)c1O	none
Cc1ccc(C(=O)N/N=C\c2ccc[nH]2)cn1	GDH-TPI inh 47.0
C(#CC1=CCCCC1)CNCc1ccccc1	none (no result: Mtb FBA inh, MazF activator, Mtb betalactam, GDH-TPI inh)
Cc1ccc(-c2cn3cccnc3n2)cc1NC(=O)c1cccs1	Mtb FBA inh active
O=C1NC(=O)C(=Cc2ccccc2[N+](=O)[O-])S1	none (no result: Mtb betalactam)
COc1ccc(/C=C/C(=O)NC(=S)NNC(=O)Cc2cccs2)cc1	GDH-TPI inh 41
COC(=O)c1c(N)n(Cc2ccc(OC)cc2)c2nc3ccccc3nc12	Mtb FBA inh 159
Clc1ccc(-c2ccc(/C=N/Nc3nncc(-c4ccccc4)n3)o2)cc1	none

Screens (PubChem)
